Data published in the supplement of paper PMC6555819.

Columns and labels:
Test in all cases: PBM binding z-score (relative to random genomic background probes); higher = stronger binding; sequences stand for … in GC…GCGATTGACAGCGTAGAATGAAGG
[1] = system: FXR:RXRa (NR concentration 270 nM, RXRa partner concentration 90 nM)
Summary of the method: (§1)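 Binding z-scores were set against random background probes. The data came from custom Agilent 4×180K protein-binding microarrays carrying double-stranded probes with 34-nt variable regions, incubated 1 h with ligand-free nuclear receptor dimers. Partner-specific antibodies detected binding, and scanned fluorescence was regression-normalized.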

[2] = system: LXRa:RXRa (NR concentration 270 nM, RXRa partner concentration 90 nM)
Summary of the method: as §1

[3] = system: LXRa homodimer (NR concentration 270 nM)
Summary of the method: as §1

[4] = system: LXRb:RXRa (NR concentration 270 nM, RXRa partner concentration 90 nM)
Summary of the method: as §1

[5] = system: LXRb homodimer (NR concentration 270 nM)
Summary of the method: as §1

[6] = system: PPARa:RXRa (NR concentration 270 nM, RXRa partner concentration 90 nM)
Summary of the method: as §1

[7] = system: PPARg:RXRa (NR concentration 180 nM, RXRa partner concentration 90 nM)
Summary of the method: as §1

[8] = system: PPARg:RXRa 270nM:90nM, anti-RXR (NR concentration 270 nM, RXRa partner concentration 90 nM)
Summary of the method: as §1

[9] = system: PPARg:RXRa 30nM:10nM, anti-RXR (NR concentration 30 nM, RXRa partner concentration 10 nM)
Summary of the method: as §1

[10] = system: PPARg:RXRa 90nM:30nM, anti-RXR (NR concentration 90 nM, RXRa partner concentration 30 nM)
Summary of the method: as §1

Sequence	PBM binding z-score [1]	PBM binding z-score [2]	PBM binding z-score [3]	PBM binding z-score [4]	PBM binding z-score [5]	PBM binding z-score [6]	PBM binding z-score [7]	PBM binding z-score [8]	PBM binding z-score [9]	PBM binding z-score [10]
ACTATTAGTTGACTCAGGGCAACCGATACGACGC	0.117	0.225	0.326	0.195	0.862	0.023	0.893	0.163	0.201	0.123
TCGAGTAGGTTAGGGACATTCAGAATGGCGTCGA	0.438	-0.314	-0.491	-0.146	-0.828	0.561	0.371	0.659	1.18	0.799
TAGCCTAGTTCATTGGGCCAGTATAGTACGCATC	-0.0548	0.147	-0.141	0.139	-0.687	0.81	0.461	0.538	-0.446	0.253
TATACAGTGTCAAAGGCCAGAGTACGAATGTCGA	0.666	0.861	0.197	0.608	0.893	2.18	3.95	4.17	2.41	3.86
CCTACTGGGCCAAAAAGGTCAATGATGCCGATAA	2.77	3.48	1.68	3.86	-0.306	4.92	3.36	3.84	1.55	2.86
GCTAGCAGGCCATTTGGGTCACTCAGTGACGGGC	0.0736	-0.00862	-0.609	-0.133	-1.43	1.14	0.272	0.402	-0.825	-0.0196
CGGCAAAGTTCAACTAAGGTAACGTAAAGCACGC	7.42	5.93	2.94	3.99	1.22	5.03	4.7	5.19	1.6	3.81
CGTCCAAGGTCAATGCTAGGTCAGTGCAAGCATT	6.7	5.58	2.83	4.07	0.975	4.94	3.6	4.26	0.996	3.23
TCTTGGAGATCAGCAGGTTAAGAAAGCTGGCCAA	0.173	-0.0127	-0.38	0.0269	-0.539	0.752	-0.546	0.883	2.2	1.52
TCTCGGAGGACACGAAAGGTCAGAGCCCGACATC	2.84	3.75	3.31	3	-0.257	3.36	1.57	2.78	2.36	2.59
TCATATAGGTAAACAGGTGAAAGACCGTAAGTTA	0.974	0.774	0.26	0.571	-0.084	2.47	3.45	3.63	4.12	4.03
CCAGACAGGTGAAAGGCAACTCAGTCTGGTACGC	-0.102	0.0112	-0.327	0.0509	-0.597	1.7	2.49	3.2	1.12	2.8
ATCTCTAGGTAACAAATTCAGTGAAAGAGAGGAC	0.723	0.714	0.441	0.288	1.15	0.552	0.558	0.598	0.83	0.732
CGTCCAAGGTCAGCAGGTCAGTGACAGCGACGTG	5.75	3.99	0.47	2.99	-0.142	4.63	3.93	4.53	1.26	2.97
TCTCGGAGGACACGAAGTTCAGAGCTTTCCAGAG	0.621	0.0816	-0.00666	0.0852	-0.97	0.472	-0.146	1.2	2.18	1.76
TCTAACAGGCCAGAGGGTCACTCAAGAGGTACGG	1.24	1.31	-0.315	1.47	-0.439	2.54	1.41	2.62	3.2	2.71
TGAATGTGGTTATAAGATCAGGGAACGTTGCAAA	0.123	0.222	0.268	0.397	0.612	0.12	0.237	0.617	0.803	1.15
ACTTACGGGTCAACGAGGTTATGGCACGCGTATA	7.06	5.06	0.89	4.51	0.72	5.54	5.52	5.67	2.05	3.95
GGAACTAGGGCATTCGAGTTGATAGCATGGCGAT	0.225	0.214	-0.0911	-0.433	-0.474	2.54	3.49	3.04	0.86	1.91
